The text below walks through data of PubChem BioAssay AID1851 (National Center for Advancing Translational Sciences (NCATS), 2009).

Screen size: about 16,000 compounds; about 4,000 (25%) were called active. Inconclusive results (about 26%) are left out. The call rests on the fitted dose curve; in most records, active means well fitted curve in the direction sought with a large enough effect; inconclusive means small, poorly fitted or top-dose-only effect, or effect the other way; inactive means no such curve, though single readings can be large or run the other way. A selection follows.
On the % scale 0 is the no-effect control and ±100 the full control effect.

For this test, the target named is Cytochrome P450 2C9 (Homo sapiens) (UniProt P11712). Nature of the test: Cytochrome panel assay with activity outcomes. Particulars: recombinant CYP, pro-luciferin dealkylation, luminescence, p450-cyp2c9; series mostly up to 57.1 µM.
Cytochrome P450 2C9 (Homo sapiens), sequence (P11712 whole entry, looked up): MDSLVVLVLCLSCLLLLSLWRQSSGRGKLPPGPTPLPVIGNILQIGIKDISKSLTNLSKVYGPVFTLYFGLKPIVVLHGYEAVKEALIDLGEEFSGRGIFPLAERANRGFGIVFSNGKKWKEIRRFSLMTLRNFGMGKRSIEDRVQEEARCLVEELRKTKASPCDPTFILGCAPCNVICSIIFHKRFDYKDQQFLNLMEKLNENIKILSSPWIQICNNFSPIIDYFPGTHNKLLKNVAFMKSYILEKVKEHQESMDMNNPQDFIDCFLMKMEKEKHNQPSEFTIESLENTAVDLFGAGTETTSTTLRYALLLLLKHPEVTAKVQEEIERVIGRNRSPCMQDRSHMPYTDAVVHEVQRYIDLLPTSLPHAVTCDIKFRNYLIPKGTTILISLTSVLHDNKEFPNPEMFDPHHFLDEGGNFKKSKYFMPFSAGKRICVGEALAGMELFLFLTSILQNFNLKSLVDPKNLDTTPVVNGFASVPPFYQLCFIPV
The AC50 is the midpoint of the concentration-response curve, whichever way the signal moves. Consider `CN1CCN(c2ncc3ncc(=O)n(CCC#N)c3n2)CC1`, for which the AC50 result is “inactive”. `Nc1ccc(N(c2ccccc2)c2ccc(N)cc2)cc1`: the AC50 is 7.08 µM (active). Still for that read-out and setting: under `CN(C)C(N)=NCCC[C@H](N)C(=O)O` stands “inactive”; under `COc1cccc(Cn2c(=O)c(-c3cn(C)c4ccccc34)nc3cnc(N4CCNCC4)nc32)c1`, 20 µM (active).

Regarding `COCCn1c(=O)c(CCc2ccccc2)nc2cnc(Oc3ccc(OC)cc3)nc21`, the AC50 was 10 µM (active).

As to `C[C@@H](N)[C@@H](C)Cc1ccccc1`, the activity, negative = inhibition is -11% [at 11.4 µM] (inactive). As to `CCOC(=O)CSc1nnc(CNC(=O)c2ccc(OC)cc2)n1C1CCCCC1`, the AC50 entry was “inactive”. As for `O=C(CNC1CCCCCC1)Nc1ccccc1N1CCCCC1`, the AC50 was 28.2 µM (active).

For `O=C(CCN1C(=O)C2C3C=CC(C3)C2C1=O)Nc1ccc2ncccc2c1` (stereo not drawn), the AC50 entry was “inactive”. For `Cn1cc(C(=O)OCC2CCN(CCNS(C)(=O)=O)CC2)c2ccccc21`, the AC50 result was “inactive”. Regarding `CC(C)(C)N1C(=O)[C@@H]2[C@H]3C(=CC[C@H]2C1=O)C(=O)[C@H]1O[C@H]1[C@H]3O`, the activity, negative = inhibition is 4.81% [at 11.4 µM] (inactive). The same measure, in the same setting: under `Cn1c(=O)c2c(ncn2C[C@@H](O)CO)n(C)c1=O` stands -18.6% [at 25.6 µM] (inactive); under `CC1(CC(=O)O)O[C@H]2CCCCC[C@H]2O1` (stereo partly drawn) (tested in a mixture with another compound), 1.04% [at 11.4 µM] (inactive).

For `OCCCSCCO`, the activity, negative = inhibition is 11.5% [at 11.4 µM] (inactive). `CN(C)c1ncc2nc(-c3ccc(Cl)cc3)c(=O)n(C[C@H]3CCCO3)c2n1`: the AC50 entry was “inactive”. Still for that read-out and setting: under `COc1cccc(-c2noc(Cn3nc(C)c([N+](=O)[O-])c3C)n2)c1` stands 4.47 µM (active); under `CC(C)(C)c1ccccc1OCCN1CCCC1`, “inactive”.

In the case of `CCOc1cc(/C=N/n2cnnc2)c(Br)cc1O`, the concentration at half-maximal activity (AC50) was 10 µM (active). Same read-out and setting: for `CN(C)CC/C=C1\c2ccccc2CSc2ccccc21` the value was “inactive”; for `CCn1c(SCC(=O)Nc2sc3c(c2C(N)=O)CCC(C)C3)nnc1-c1ccco1` (stereo not drawn), 3.16 µM (active); for `O=C(N/N=C\c1ccc(Sc2ccccn2)o1)c1cccc(Br)c1`, 2.24 µM (active). Still for that read-out and setting: under `Cc1onc(-c2ccccc2Cl)c1C(=O)Nc1nnc(Cc2ccc(Cl)cc2)s1` stands 1.26 µM (active); under `O=C1N=C(N2CCOCC2)S/C1=C\C=C/c1ccccc1`, “inactive”. As for `COc1cc2c(cc1C(F)(F)F)N(C(=O)Nc1cc(F)cc(-c3cccnc3)c1)CC2`, the AC50 is 0.794 µM (active). For the compound `O=C(O)C(=O)/C=C(\O)c1ccc(Br)cc1`, the activity, negative = inhibition is -19.1% [at 11.4 µM] (inactive). Same read-out and setting: under `CSc1ccc(NC(=O)Nc2cc(C)ccn2)cc1` stands -15.6% [at 11.4 µM] (inactive). For the compound `C[N+]1(C)CCc2cc(O)c(O)cc2[C@H]1Cc1ccc(O)c(O)c1`, the activity, negative = inhibition was 6.54% [at 11.4 µM] (inactive).

Turning to `Nc1nc(-c2ccccc2)c(-c2ccccc2)c(-c2nc(N)nc(-c3ccccc3)c2-c2ccccc2)n1`, the activity, negative = inhibition is -3.1% [at 11.4 µM] (inactive).

Turning to `N#CC1=C(N)OC2=C(CC/C2=C\c2ccccc2)C1c1ccccc1` (stereo not drawn), the AC50 is 0.355 µM (active). In the case of `CCOC(=O)C1=C(O)/C(=C/c2cc(OC)c(OC)c(OC)c2)N=C1C`, the AC50 entry was “inactive”. Same read-out and setting: for `OC(CCCN1CCCCC1)(c1ccccc1)c1ccccc1` the value was “inactive”; for `O=C(CCCCCn1c(=O)[nH]c2ccsc2c1=O)NCc1ccc2c(c1)OCO2`, 4.47 µM (active).

In the case of `Cc1cccc([C@@H]2CN(C)CCc3c2cc(O)c(O)c3Cl)c1`, the AC50 result is “inactive”. Consider `CN(N=O)c1ccc(/C=C\c2ccnc3ccccc23)cc1`, for which the activity, negative = inhibition is -6.97% [at 11.4 µM] (inactive). In the case of `COCCNc1cc(-c2c(C)noc2C)ncn1`, the activity, negative = inhibition was 6.99% [at 2.29 µM] (inactive). For the compound `O=C(NCCCN1CCc2ccccc2C1)C1CCN(S(=O)(=O)N2CCCC2)CC1`, the AC50 result is “inactive”. For `Cc1ccc(NS(=O)(=O)c2ccc(OCC(=O)Nc3cccc([N+](=O)[O-])c3)c(C)c2)cc1`, the concentration at half-maximal activity (AC50) was 1.26 µM (active).

As for `O=C(O)c1cccnc1Nc1cccc(C(F)(F)F)c1`, the activity, negative = inhibition is -12.1% [at 25.6 µM] (inactive).

As for `CC1=NC(C)(C)Cc2ccccc21`, the AC50 result was “inactive”. In the case of `Cc1ccccc1C(C(=O)NCc1ccccc1)N(Cc1ccco1)C(=O)c1ccccn1` (stereo not drawn), the AC50 is 10 µM (active). As for `Cc1ccc(N2C(=O)CSC2c2cccnc2)cc1F` (stereo not drawn), the AC50 entry was “inactive”. The same measure, in the same setting: under `COc1ccc(CNC(=O)c2csc(Cc3ccc(OC)cc3)n2)cc1` stands 10 µM (active); under `CCCN(C/C=C\I)[C@@H]1CCc2cccc(O)c2C1`, “inactive”. Turning to `Cc1cc2c(nc1C)CCCN2C[C@@H](O)CN1CCN(C)CC1`, the activity, negative = inhibition is 29.4% [at 11.4 µM] (inactive). For `CCOc1ccc(NC(=O)N2CCC(c3ccc(C)cc3)C2)cc1` (stereo not drawn), the AC50 result was “inactive”. Still for that read-out and setting: for `CCN(CC)C(=O)CSc1nc2ccc(NC(=O)CSc3nnc(COc4ccccc4C)n3C)cc2s1` the value was 1.58 µM (active). `O=C(Nc1ccccc1[N+](=O)[O-])C1C(c2ccccc2)=C1c1ccccc1`: the half-maximal activity concentration (AC50) is 6.31 µM (active). For the compound `CN(C)CCCc1c2ccccc2nc2ccc(Cl)cc12`, the activity, negative = inhibition is 11.6% [at 11.4 µM] (inactive). As to `CC(=O)NNC(=O)N1Cc2ccccc2Oc2ccc(Cl)cc21`, the AC50 entry was “inactive”. For the compound `CCOc1ccc(C(=O)CN2CCN(S(=O)(=O)c3ccc(F)cc3)CC2)cc1`, the AC50 result was “inactive”. Turning to `Cc1noc(C)c1C(=O)N1CCC2(CCN(Cc3cc(C(F)(F)F)cc(C(F)(F)F)c3)CC2)CC1`, the AC50 result is “inactive”. Still for that read-out and setting: under `COc1ccccc1CN(Cc1cc2cc3c(cc2[nH]c1=O)OCCO3)Cc1nnnn1Cc1ccco1` stands 12.6 µM (active); under `O=C(NCc1ccco1)Nc1cccs1`, 11.2 µM (active). With `COc1ccccc1-c1nc(NCCN2CCOCC2)c2ccccc2n1`, the activity, negative = inhibition was 14% [at 2.29 µM] (inactive). On the same count and under the same terms, under `Clc1ccc(-c2noc(CN3CCCCC3)n2)cc1` stands -0.0394% [at 11.4 µM] (inactive).

Regarding `C[N+](C)(C)CCCSc1nc2ccccc2[nH]1`, the activity, negative = inhibition was 3.61% [at 11.4 µM] (inactive). As for `O=C1N=C2SCCN2/C1=C\c1c(Cl)cccc1Cl`, the AC50 was 15.8 µM (active). Take `O=C1c2ccccc2C(=O)c2c1ccc(C(=O)O)c2-c1ccc2ccccc2c1`: the concentration at half-maximal activity (AC50) is 1.58 µM (active). The same measure, in the same setting: for `COc1ccc(COc2ccsc2C(=O)Nc2ccc(Cl)c(Cl)c2)cc1` the value was 2.82 µM (active); for `O=C(CCCCn1c(=O)c2ccccc2n(CC(=O)NC2CCCC2)c1=O)NC1CCCC1`, 10 µM (active). Still for that read-out and setting: under `N[C@]1(C(=O)O)CCc2cc(P(=O)(O)O)ccc21` stands “inactive”. `Oc1ccc(Cc2cc(Cl)cc(Cl)c2O)cc1Cl`: the AC50 was 0.2 µM (active). Consider `O=C(CCCc1ccccn1)c1ccccc1`, for which the activity, negative = inhibition is -17.1% [at 11.4 µM] (inactive). As to `N[C@@H](Cc1ccnnc1)C(=O)O`, the activity, negative = inhibition is -15.4% [at 11.4 µM] (inactive). For the compound `CCCCCSc1nncc(=O)[nH]1`, the AC50 is 4.47 µM (active). On the same count and under the same terms, for `CCCCCCCCN1C(=O)N(C)C(N(O)C(=O)NC)C1(C)C` (stereo not drawn) the value was “inactive”; for `COc1ccc([C@@H]2Sc3ccccc3N(CCN(C)C)C(=O)[C@@H]2OC(C)=O)cc1`, “inactive”. Still for that read-out and setting: under `CCNc1ncc2nc(CCc3ccccc3)c(=O)n(Cc3ccc(F)cc3)c2n1` stands “inactive”. Same read-out and setting: under `O=C(NC12CC3CC(CC(C3)C1)C2)C12CC3CC(C1)CC(n1cnc(Cl)n1)(C3)C2` stands 12.6 µM (active); under `CN(C(=O)COc1cccc(Br)c1)C1CCS(=O)(=O)C1` (stereo not drawn), “inactive”. For the compound `CNC(C)c1cc(OC)ccc1OC` (stereo not drawn), the AC50 result was “inactive”. Still for that read-out and setting: under `CN(C)c1cc2c(Nc3ccc4c(cnn4Cc4ccccc4)c3)ncnc2cn1` stands 12.6 µM (active).

In the case of `Cn1c(=O)n2n(c1=O)[C@H]1[C@H](O)[C@H]3O[C@@H]3/C(=N/OC[C@@H](O)COCc3ccco3)[C@@H]1CC2`, the activity, negative = inhibition is -4.5% [at 11.4 µM] (inactive). As to `CC(C)CN1CCCC2(CCN(C(=O)c3cccn3C)CC2)C1`, the AC50 entry was “inactive”. Turning to `Cc1ccc(NC(=O)C2CCN(S(C)(=O)=O)CC2)cc1`, the AC50 entry is “inactive”.

As for `CCOC(=O)[C@@]12C[C@@H]1/C(=N/O)c1ccccc1O2`, the AC50 result is “inactive”. On to `Cc1ccc2[nH]c3nc(CCCn4ccnc4-c4ccccc4)nnc3c2c1`, for which the activity, negative = inhibition was -17.6% [at 11.4 µM] (inactive).

With `CN(C)c1ncc2nc(-c3ccccc3)c(=O)n(C)c2n1`, the AC50 was 10 µM (active). As to `COc1ccccc1CCn1c(=O)c(CCc2ccccc2)nc2cncnc21`, the AC50 was 7.94 µM (active). The same measure, in the same setting: under `O=C1CC[C@H](N2C(=O)c3ccccc3C2=O)C(=O)N1` stands “inactive”. Still for that read-out and setting: under `O=C(Cn1cnc2ccccc2c1=O)Nc1nnc(SCc2ccccc2)s1` stands 8.91 µM (active). The same measure, in the same setting: for `CNc1cc(OC)c(C(=O)N[C@@H]2CCN(Cc3ccccc3)[C@H]2C)cc1Cl` the value was “inactive”; for `O=C(Nc1ccccc1)/C(=C\c1ccncc1)NC(=O)c1ccccc1`, 0.2 µM (active). On to `COc1ccc2[nH]cc(CCNc3ncncc3-c3ccc(C(=O)N(C)C)cc3)c2c1`, for which the half-maximal activity concentration (AC50) is 0.398 µM (active). For the compound `CC(=O)NC(NC(C)=O)c1ccc(Br)cc1`, the AC50 entry was “inactive”. With `COc1ccc([N+](=O)[O-])cc1N(CC(O)CN(CC(C)C)CC(C)C)S(=O)(=O)c1ccccc1` (stereo not drawn), the half-maximal activity concentration (AC50) was 12.6 µM (active). Same read-out and setting: under `CCOC(=O)c1ccc(NC(=O)CC2NCCNC2=O)cc1` (stereo not drawn) stands “inactive”; under `CC(C)Cn1c(C(C)C)nc([N+](=O)[O-])c1S(=O)(=O)c1ccc(F)cc1`, “inactive”. With `Nc1nc2c(ncn2COCCO)c(=O)[nH]1`, the AC50 entry is “inactive”. Turning to `Clc1ccc2c(c1)N(CCCN1CCCC13CCCCC3)c1ccccc1S2`, the activity, negative = inhibition is 10.5% [at 11.4 µM] (inactive). Take `CC(C)C(O)(C(C)C)C(C)C`: the activity, negative = inhibition was -0.763% [at 11.4 µM] (inactive). For `Cc1ccc(C(=O)/C=C/c2c[nH]c3ccccc23)cc1`, the half-maximal activity concentration (AC50) was 2.82 µM (active). Consider `Oc1c(CN2CCCCC2)cc(Br)c2cccnc12`, for which the AC50 result is “inactive”.
